Compounds with a hit are over-represented: about 3.5% of the library has one in this group of screens.
MITF inh: MITF inhibitors, primary screen, biochemical, AlphaScreen, human; Microphthalmia-associated transcription factor (Homo sapiens), O75030; AlphaScreen MITF homodimerization, bead proximity signal; inhibition, % at 2.6 µM; 650,000 compounds, 0.91% hits; in the data active = inhibition above about 50%;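 note: 0% = vehicle wells with protein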
FBW7 activator: FBW7 E3 ligase activators, primary screen, biochemical, AlphaScreen, human | F-box/WD repeat-containing protein 7 (Homo sapiens), Q969H0 | AlphaScreen FBW7–phospho-cyclin E peptide binding, activator screen | normalized activity (activation), % at 26.1 µM | 650,000 compounds, 0.13% hits; in the data active = normalized activity above about 1.9%;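 note: purified mutant Fbw7 with reduced substrate affinity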
GPR151 ag: activators of human GPR151, primary screen, cell-based, PathHunter beta-arrestin, luminescence. G-protein coupled receptor 151 (Homo sapiens), Q8TDV0. PathHunter beta-arrestin GPR151 cells. activation, % at 11.2 µM. 650,000 compounds, 1% hits. AID 1508602, 2020; in the data active = activation above about 4.9%;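 note: 0% = median of compound wells and 100% = cells with positive control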
Target sequence (Q8TDV0 whole entry, looked up): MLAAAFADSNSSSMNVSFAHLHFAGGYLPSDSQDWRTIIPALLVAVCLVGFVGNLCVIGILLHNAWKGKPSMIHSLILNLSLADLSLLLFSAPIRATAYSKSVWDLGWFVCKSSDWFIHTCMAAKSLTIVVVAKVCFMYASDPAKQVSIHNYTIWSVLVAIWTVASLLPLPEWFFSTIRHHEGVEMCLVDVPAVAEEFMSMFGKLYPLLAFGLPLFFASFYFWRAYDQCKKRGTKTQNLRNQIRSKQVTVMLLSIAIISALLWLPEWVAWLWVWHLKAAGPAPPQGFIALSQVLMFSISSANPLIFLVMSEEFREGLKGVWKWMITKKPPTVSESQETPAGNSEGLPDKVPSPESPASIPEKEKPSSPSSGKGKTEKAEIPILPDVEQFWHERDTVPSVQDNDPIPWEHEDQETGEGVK
TEAD-YAP inh: TEAD-YAP interaction inhibition, primary screen, TEAD-YAP interaction inhibitor project, luminescence, HEK-TIYL cells. 640,000 compounds, 1.4% hits. AID 1259422, 2018. inhibition, % at 9.12 µM. TEAD-Gal4/YAP UAS-luciferase luminescence; in the data active = inhibition above about 32%;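 note: 0% = median of test compound wells and 100% = reference inhibitor wells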
MITF inh conf: MITF inhibitors, retest of hits, confirmation, biochemical, AlphaScreen, triplicate. shares compounds with MITF inh. AlphaScreen MITF homodimerization, biotin/His-MITF beads. inhibition, % at 2.6 µM. 4,700 compounds, 16% hits. AID 1259372, 2018;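 active = inhibition above a cutoff derived from the DMSO control wells, cut at about 28% in these data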;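 note: 0% = MITF dimer wells with DMSO only; inhibitors lower the bead chemiluminescence by keeping MITF from dimerizing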
AS interf DR: AlphaScreen optical interference compounds, dose response, counter-screen, biochemical, HTS. shares compounds with MITF inh. AlphaScreen optical interference counterscreen, cell-free. IC50, µM. 480 compounds, 6% hits. AID 1259373, 2018; call rule not given here
AS interf ctr: AlphaScreen optical interference compounds, counter-screen for MITF inhibitor project, biochemical, triplicate | inhibition, % at 2.6 µM | LysRS AlphaScreen counterscreen, signal interference | 4,700 compounds, 7.6% hits | shares compounds with MITF inh;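 active = inhibition above a cutoff derived from the DMSO control wells, cut at about 30% in these data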
Numbers without * were called inactive; . = no result shown; ! = not confirmed by another sample.

SMILES	MITF inh	FBW7 activator	GPR151 ag	TEAD-YAP inh	MITF inh conf	AS interf ctr	others
O=C(NC(c1ccccc1)c1ccc2cccnc2c1O)c1ccccc1 (stereo not given)	23.9	-1.5	0.7	22.0	.	.
CCSc1nnc(NC(=O)/C=C/c2cccs2)s1	0.3	0.0	3.7	-7.4	.	.
O=C(c1cccc(F)c1)N1CCN(Cc2ccccc2Br)CC1	57.0*	-0.2	1.1	2.2	22.1	15.7
COc1ccc2[nH]c3nc(SCC(=O)NC(C)(C)C)nnc3c2c1	1.6	-0.1	-0.5	10.3	.	.
O=C(CNCCCN1CCOCC1)Nc1ccc(N2CCCC2)cc1	54.3*	0.1	0.0	-4.5	3.8	18.8
COc1cc(OC)cc(C(=O)N2CCN(Cc3ccccc3OC)CC2)c1	61.2*	0.1	-0.9	3.0	4.8	-1.1
O=C(c1cc(COc2cccc3cnccc23)on1)N1CCN(C(=O)c2cccs2)CC1	-0.4	-0.1	2.9	42.8*	.	.
O=C(NCCN1CCNCC1)c1cc(C2COc3ccccc3O2)nc2ccc(-c3cn[nH]c3)cc12 (stereo not given)	-2.4	-0.2	0.4	-0.4	.	.
Cc1ccc(C(=O)[C@@H]2[C@@H](c3ccccc3F)C(C#N)(C#N)[C@H]3C=Cc4ccccc4N23)cc1	-7.0	-0.3	-0.2	-12.5	.	.
O=C1CN(S(=O)(=O)c2ccc3ccccc3c2)c2ccccc2N1	5.6	0.1	-0.2	2.0	.	.
O=C(c1cccc(F)c1)N1CCN(Cc2ccncc2)CC1	78.4*	0.6	-1.7	-7.3	63.5*	-6.3	AS interf DR=>5.66
CCN1C(=O)NC(c2cc(C)ccc2C)C(C(=O)OC)=C1C (stereo not given)	10.6	0.0	-0.5	4.6	.	.
NC(=O)C1(N2CCCCC2)CCN(C(=O)CCCn2c(=O)[nH]c3ccccc3c2=O)CC1	-3.0	-0.1	0.1	-5.1	.	.
CN1CCN(CCCCN2C(=O)c3ccccc3C2=O)CC1	86.6*	0.1	0.1	1.9	11.7	-0.1
COc1ccc(/C(C)=N/NC(=S)NCc2ccccc2)cc1OC	13.5	0.0	1.7	-9.0	.	.
CC(C)CC(=O)N1CCN(Cc2ccccc2C(F)(F)F)CC1	58.4*	0.0	0.0	1.9	4.2	17.0
Cn1c(SCc2nc(-c3cccs3)no2)nnc1-c1ccco1	9.2	0.1	2.1	4.4	.	.
C=CCc1cc(OC)ccc1OCCN1CCN(C)CC1	66.9*	-0.2	-2.0	15.7	10.5	2.6
COc1cc(CN2CCN(CC3CC4C=CC3C4)CC2)cc(OC)c1OC (stereo not given)	56.0*	0.4	-0.4	10.7	-2.5	-0.3
O=[N+]([O-])c1ccc(S(=O)(=O)N2CCN(Cc3cccc(Br)c3)CC2)cc1	76.6*	-0.2	1.0	-6.8	9.2	12.9
O=C(c1ccc(F)cc1)N1CCN(Cc2ccccc2[N+](=O)[O-])CC1	55.1*	0.1	2.5	4.6	-13.8	-5.4
O=C(NCCC1=CCCCC1)C1CC12CCN(C(=O)CCc1nc3ccccc3[nH]1)CC2 (stereo not given)	-2.8	-0.3	0.2	-4.7	.	.
Cn1cccc1CC(=O)N/N=C\c1ccc[nH]1	14.8	-0.6	0.6	5.3	.	.
O=C(CSc1ccc(-c2ccccn2)nn1)c1ccccc1	53.0*	-1.9	0.5	-43.7	88.0*	100.3*
O=C(CSc1ccc(-c2ccccn2)nn1)Nc1ccccc1F	52.0*	0.1	-4.8	0.3	56.1*	88.5*
SMILES	MITF inh	FBW7 activator	GPR151 ag	TEAD-YAP inh	MITF inh conf	AS interf ctr	others
CN(CCO)C(=O)c1cnc2scc(-c3ccccc3Cl)n2c1=O	26.6	0.8	0.0	-0.3	.	.
CCC(C)OC(=O)C1=C(C)NC2=C(C(=O)CC(c3ccc(Cl)cc3)C2)C1c1ccc(OC)c(Br)c1 (stereo not given)	-12.4	0.0	-1.0	-1.9	.	.
FC(F)(F)c1cccc(CNc2ncnc3nc(Nc4ccccc4)[nH]c23)c1	13.4	-0.1	2.6	-1.4	.	.
CN1CCC(N(C)Cc2ccc(F)c(Br)c2)CC1	53.7*	0.5	-0.7	-12.1	17.8	16.5
CCN1CCN(CCCCOc2ccc(CCC(C)=O)cc2)CC1	66.1*	-0.3	-0.8	-5.8	10.2	19.2
O=C(O)C1C2CCC(C2)C1C(=O)Nc1nc(-c2cccs2)cs1 (stereo not given)	-0.3	0.0	0.9	1.5	.	.
CC1(C)CC(=O)C2=C(C1)OC(c1ccccc1Cl)C(C#N)=C2N (stereo not given)	13.4	0.4	0.1	17.3	.	.
CSc1ccc(C(=O)NCc2nc(-c3ccncc3)n[nH]2)s1	4.5	-0.2	-0.5	4.9	.	.
CCOc1ccc(N(CCC#N)S(=O)(=O)c2ccc(Cl)cc2)cc1	11.5	0.2	0.3	2.0	.	.
O=S(=O)(NCCN1CCN(c2ccccc2F)CC1)c1ccccc1Cl	71.8*	-0.1	1.8	-4.5	2.4	-4.0
CC(C(=O)N(C)Cc1ccccc1)N1CCN(C/C=C/c2ccccc2)CC1 (stereo not given)	59.1*	-0.3	-1.1	-5.2	9.1	16.2
CCOC(=O)C1=C(C)NC2=C(C(=O)CCC2)C1c1ccc2c(c1)OCO2 (stereo not given)	5.7	-0.1	0.5	13.9	.	.
c1ccc2c(c1)ncn2CC1CCN(Cc2cn3ccccc3n2)CC1	89.2*	-0.5	3.0	11.8	28.6*	17.2	AS interf DR=>6.48
CC(NC(=O)C1CCN(C)CC1)c1nnc2n1CCN(Cc1cccc(Cl)c1)CC2 (stereo not given)	-4.1	0.0	0.3	2.0	.	.
Cc1cc(Cl)c(OCCCn2cncn2)c(Br)c1	4.4	0.2	-0.4	-0.1	.	.
COCCNC(=O)c1cc(S(=O)(=O)N2CCOCC2)ccc1C	1.2	0.0	2.9	-1.4	.	.
CC1CCN(CC(=O)Nc2ccc(C(=O)N3CCCCC3)cc2)CC1	58.5*	0.0	1.1	-0.6	3.1	10.8
COC(=O)c1ccccc1NS(=O)(=O)c1ccc2[nH]c(=O)c(=O)[nH]c2c1	67.6*	-0.1	-0.5	-3.2	-0.8	1.3
c1cc2c(cc1CN1CCN(C3CCCCCC3)CC1)OCO2	65.3*	0.5	0.0	1.0	-2.1	4.1
CC(C)N(C(=O)CNCCN1CCOCC1)c1ccccc1	72.5*	0.2	-0.3	0.6	-5.4	1.4
O=C(c1cccc(F)c1)N1CCN(Cc2cccc3ccccc23)CC1	58.4*	0.8	-1.6	6.6	-6.4	-4.3
CC(C)(C)c1ccc(C(=O)Nc2ccc3oc(-c4ccc(C(C)(C)C)cc4)nc3c2)cc1	8.6	0.1	1.2	-6.9	.	.
Cn1nc(CN)c2ccccc2c1=O	0.0	0.0	-2.9	10.7	.	.
CN(CCOc1ccccc1)Cc1nc2ccc(Cl)cc2n1CCO	77.6*	-0.1	-0.1	-0.8	17.7	16.6
CCN1/C(=C/C(C)=O)Sc2ccc(OC)cc21	18.2	0.0	-0.8	32.4*!	.	.

Screening data: PubChem, The Scripps Research Institute Molecular Screening Center
